Measured values published in a collection of fitness landscapes (doi:10.1016/j.celrep.2020.107928).
The full ranking holds about 81,000 sequences; the median of “one-hybrid fitness for binding NBS DNA” is about -0.1, and the highest 2% start at about 0.36. The entries come from a sample that favours the highest values as a whole.

B1: Caulobacter ParB omega fusion; a variant is named by its letters at X, in order, B8GW30 (parent)
chain: MESVVVGEPGMSEGRRGLGRGLSALLGEVDAAPAQAPGEQLGGSREAPIEILQRNPDQPRRTFREEDLEDLSNSIREKGVLQPILVRPSPDTAGEYQIVAGERAWRAAQRAGLKTVPIMVRELDDLAVLEIGIIENVQRADLNVLEEALSYKVLMEKFERTQENIAQTIGKSXSHVANXMRLLXLPDEVQSYLVSGELTAXHARAIAAAADPVALAKQIIEGGLSVRETEALARKAPNLSAGKSKGGRPPRVKDTDTQALESDLSSVLGLDVSIDHRGSTGTLTITYATLEQLDDLCNRLTRGI

Variants of: B1
Assay: one-hybrid fitness for binding NBS DNA (the Noc-binding site; scaled: cognate 1, non-cognate 0); higher = stronger binding
Settings: with NBS DNA site
Summary of the method: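 On M9-minus-histidine containing 0.1 mM IPTG and 5 mM 3-AT, E. coli USO cells with a HIS3 reporter, site 19 bp from the promoter, grew 48 hours at 37°C to select Caulobacter ParB libraries randomised at four specificity codons. Plasmids from before and after were Illumina-sequenced, with three replicate libraries pooled and variants under 10 reads left out. Fitness is the log change in variant-to-wild-type read ratio, rescaled against cognate and non-cognate.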

one-hybrid fitness for binding NBS DNA, 0.528:
RKET

one-hybrid fitness for binding NBS DNA, 0.45:
QMRM

one-hybrid fitness for binding NBS DNA, ≤ 0.2:
HKRE
TTVD
RYII
YVSR
VVAC
CQVS
GESL
PASE
TQWR
YKER
SGPG
RKEC
RKEN
RSER
RKED
RSET
RKEP
TPNM
GAKV
PFSN
GRHM
ESQL
SDYT
TGQV
AFRG
AFCR
QMQQ
TPAD
CAYF
LIRD
PIRV
QTYM
QCYM
QTDM
QHDM
QPRM
QHQM
QKYM
QKDM
IVMP
STQT
NHEL
TDNM
IHYS
RIDA
LSVV
TPRN
NHPC
LYSC
GAPG
PSHR
RVAG
YGRN
AHAS
QMYM
QSDM
QSYM
QMDM
PHEA
DNPI

one-hybrid fitness for binding NBS DNA, 0.379:
QHRM

one-hybrid fitness for binding NBS DNA, 0.254:
QRWM

one-hybrid fitness for binding NBS DNA, 0.505:
QCRM

one-hybrid fitness for binding NBS DNA, 0.322:
QMKI

one-hybrid fitness for binding NBS DNA, 0.277:
QMKP

one-hybrid fitness for binding NBS DNA, 0.283:
QMVQ

one-hybrid fitness for binding NBS DNA, 0.3:
QMKF

one-hybrid fitness for binding NBS DNA, 0.237:
RQKV

one-hybrid fitness for binding NBS DNA, 0.313:
QMKD

one-hybrid fitness for binding NBS DNA, 0.353:
QRYM

one-hybrid fitness for binding NBS DNA, 0.282:
QMVS

one-hybrid fitness for binding NBS DNA, 0.559:
QMKH

one-hybrid fitness for binding NBS DNA, 0.434:
RKES

one-hybrid fitness for binding NBS DNA, 0.215:
QMKE

one-hybrid fitness for binding NBS DNA, 0.668:
QMKS

one-hybrid fitness for binding NBS DNA, 0.402:
QSRM

one-hybrid fitness for binding NBS DNA, 0.4:
QMKN
QKRM

one-hybrid fitness for binding NBS DNA, 0.417:
QMKQ

one-hybrid fitness for binding NBS DNA, 0.589:
QRRM

one-hybrid fitness for binding NBS DNA, 0.475:
RKER

one-hybrid fitness for binding NBS DNA, 0.562:
QTRM
